Assay results as given in PubChem BioAssay AID1159580 (chemical genetic matrix, 2015).
The whole screen tested about 5,500 compounds, of which about 2,000 (36%) were called active. About 18% were inconclusive and are not listed. Cut-off read from the data, not from the text of the source: active = normalized growth mostly below about 0.91 (no sharp cut-off); inconclusive = no clear call, values can overlap the other calls; inactive = mostly above about 0.92. Some of the results follow.

Experiment: chemical genetic growth profiling, strain panel (AID 1159580);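 note: tested at 20 µM; growth read once vehicle control cultures reached saturation at 30 °C; 1 = growth at the plate median or of vehicle wells; lower values mean less growth of the strain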
Details: S. cerevisiae deletion strains, growth OD

Measured: normalized growth

CC(C)=CCC/C(C)=C/COc1ccc2ccc(=O)oc2c1
inactive: locus YAL021C, strain ccr4, active compounds read low 0.994 | locus YAL026C, strain drs2, active compounds read low 0.999 | locus YAL030W, strain snc1, active compounds read low 0.986 | locus YBL061C, strain skt5, active compounds read low 0.985 | locus YBR009C, strain hhf1, active compounds read low 0.976 | locus YBR023C, strain chs3, active compounds read low 0.982 | locus YBR171W, strain sec66, active compounds read low 0.981 | locus YBR231C, strain swc5, active compounds read low 0.996 | locus YBR279W, strain paf1, active compounds read low 0.99 | locus YCL011C, strain gbp2, active compounds read low 0.978 | locus YCL016C, strain dcc1, active compounds read low 0.988 | locus YCL061C, strain MRC1, active compounds read low 1 | locus YCL069W, strain vba3, active compounds read low 0.985 | locus YCR088W, strain abp1, active compounds read low 0.99 | locus YDL005C, strain med2, active compounds read low 1 | locus YDL040C, strain nat1, active compounds read low 0.986 | locus YDR001C, strain nth1, active compounds read low 0.993 | locus YDR069C, strain doa4, active compounds read low 0.998 | locus YDR137W, strain rgp1, active compounds read low 0.893 | locus YDR159W, strain sac3, active compounds read low 1.01 | locus YDR195W, strain ref2 1.04 | locus YDR297W, strain sur2, active compounds read low 0.984 | locus YDR334W, strain swr1, active compounds read low 0.992 | locus YDR335W, strain msn5, active compounds read low 1 | locus YDR392W, strain spt3, active compounds read low 0.952 | locus YEL003W, strain gim4, active compounds read low 0.997 | locus YEL037C, strain rad23, active compounds read low 0.991 | locus YEL061C, strain CIN8 (second series), active compounds read low 0.993 | locus YER015W, strain faa2, active compounds read low 1 | locus YER016W, strain bim1, active compounds read low 0.986 | locus YER111C, strain swi4, active compounds read low 1 | locus YER155C, strain BEM2 (second series), active compounds read low 0.999 | locus YFR010W, strain ubp6, active compounds read low 1 | locus YGL167C, strain pmr1, active compounds read low 0.985 | locus YGL173C, strain kem1, active compounds read low 0.99 | locus YGL227W, strain vid30, active compounds read low 0.992 | locus YGL240W, strain doc1, active compounds read low 0.999 | locus YGL253W, strain hxk2, active compounds read low 0.994 | locus YHR013C, strain ard1, active compounds read low 0.971 | locus YHR027C, strain rpn1, active compounds read low 0.998 | locus YHR030C, strain SLT2, active compounds read low 0.948 | locus YHR079C, strain IRE1, active compounds read low 0.969 | locus YHR142W, strain chs7, active compounds read low 0.962 | locus YJL092W, strain hpr5, active compounds read low 1 | locus YJL095W, strain BCK1 (second series), active compounds read low 0.987 | locus YJL095W, strain BCK1, active compounds read low 0.937 | locus YJL115W, strain asf1, active compounds read low 1 | locus YJL129C, strain trk1, active compounds read low 0.911 | locus YJL154C, strain vps35, active compounds read low 0.99 | locus YJL164C, strain tpk1, active compounds read low 0.966 | locus YJL166W, strain qcr8, active compounds read low 0.99 | locus YJL187C, strain SWE1, active compounds read low 0.99 | locus YJR066W, strain TOR1, active compounds read low 0.932 | locus YKL160W, strain elf1, active compounds read low 0.976 | locus YKR026C, strain gcn3, active compounds read low 0.99 | locus YKR091W, strain srl3, active compounds read low 0.985 | locus YLL001W, strain dnm1, active compounds read low 1 | locus YLL026W, active compounds read low 0.984 | locus YLL041C, strain sdh2, active compounds read low 0.983 | locus YLR027C, strain aat2, active compounds read low 0.974 | locus YLR113W, strain HOG1, active compounds read low 0.944 | locus YLR221C, strain rsa3, active compounds read low 0.976 | locus YLR258W, strain gsy2, active compounds read low 0.981 | locus YLR262C, strain YPT6 (second series), active compounds read low 0.932 | locus YLR320W, strain mms22, active compounds read low 0.974 | locus YLR342W, strain FKS1, active compounds read low 0.97 | locus YLR357W, strain rsc2, active compounds read low 1.01 | locus YLR370C, strain arc18, active compounds read low 0.999 | locus YLR384C, strain iki3, active compounds read low 0.992 | locus YML120C, strain ndi1, active compounds read low 0.973 | locus YMR058W, strain fet3, active compounds read low 1 | locus YMR125W, strain sto1, active compounds read low 0.996 | locus YMR129W, active compounds read low 0.993 | locus YMR205C, strain PFK2, active compounds read low 0.96 | locus YMR231W, strain pep5, active compounds read low 0.965 | locus YNL071W, strain lat1, active compounds read low 0.965 | locus YNL183C, strain NPR1, active compounds read low 0.912 | locus YNL209W, strain ssb2, active compounds read low 0.983 | locus YNL248C, strain rpa49, active compounds read low 0.981 | locus YNL322C, strain KRE1 (second series), active compounds read low 0.994 | locus YNR049C, strain mso1, active compounds read low 0.996 | locus YOR001W, strain rrp6, active compounds read low 0.989 | locus YOR070C, strain gyp1, active compounds read low 0.983 | locus YOR080W, strain dia2, active compounds read low 0.997 | locus YOR083W, strain WHI5, active compounds read low 0.978 | locus YOR106W, strain vam3, active compounds read low 0.933 | locus YOR231W, strain MKK1, active compounds read low 0.968 | locus YOR265W, strain rbl2, active compounds read low 0.973 | locus YOR270C, strain vph1, active compounds read low 0.896 | locus YOR290C, strain snf2, active compounds read low 0.968 | locus YPL051W, strain arl3, active compounds read low 0.987 | locus YPL078C, strain atp4, active compounds read low 0.983 | locus YPL106C, strain sse1, active compounds read low 1.01 | locus YPL240C, strain hsp82, active compounds read low 0.992 | locus YPL256C, strain CLN2, active compounds read low 0.917
